Data reported in PubChem BioAssay (EPA / NIEHS).
Results filed as inconclusive are left out. Active and inactive are the calls of the source. The calls were made as follows, unless noted: active = hit-call score of the fitted dose curve at least 0.9, where 1 is the maximum; inconclusive = response in the unintended direction; inactive = score below 0.9.

Tests used:
[1] = ATG_TCF_b_cat_CIS: Attagene CIS-FACTORIAL HepG2 Assay for human T-Cell-Factor with beta-catenin (TCF/b-cat) (AID 2282965; active = hit-call score of the fitted dose curve at least 0.9, where 1 is the maximum; inactive = score below 0.9); settings: HepG2 TCF/beta-catenin cis-reporter transcription, actives raise or lower the signal
How it was run: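 Endogenous transcription factor activity is captured through cis-promoter reporter constructs transiently introduced into human HepG2 liver cells. Induced reporter mRNA is measured after 24 h and fitted bidirectionally relative to DMSO.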

[2] = ATG_TAL_CIS: Attagene CIS-FACTORIAL HepG2 Assay for human TAL Basal Promoter (AID 2282966; active = hit-call score of the fitted dose curve at least 0.9, where 1 is the maximum; inactive = score below 0.9;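 also: background control endpoint measuring basal TAL promoter reporter mRNA not a specific factor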); settings: HepG2 Attagene cis-factorial TAL promoter reporter; actives raise or lower the signal
How it was run: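 Readout: reporter mRNA, fluorescence by CE. System: HepG2, transient multi-reporter transfection, endogenous TF activity. Exposure: 24 h. Analysis: bidirectional, DMSO-normalized; background control.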

[3] = ATG_TGFb_CIS: Attagene CIS-FACTORIAL HepG2 Assay for human Transforming Growth Factor (TGF) (AID 2282967; active = hit-call score of the fitted dose curve at least 0.9, where 1 is the maximum; inactive = score below 0.9); settings: HepG2 Attagene CIS TGFb reporter, mRNA transcription; actives raise or lower the signal
How it was run: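 Liver HepG2 line, cis-factorial reporter panel, 24 h dosing. Quantitation: RT-PCR products labeled with 6-FAM, cut with HpaI, resolved by capillary electrophoresis; DMSO-referenced bidirectional analysis.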

[4] = ATG_VDRE_CIS: Attagene CIS-FACTORIAL HepG2 Assay for human Vitamin D Receptor Element (VDRE) (AID 2282968; active = hit-call score of the fitted dose curve at least 0.9, where 1 is the maximum; inactive = score below 0.9); settings: HepG2 VDRE cis-reporter transcription, actives raise or lower the signal
How it was run: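 In transiently transfected HepG2 liver cells, gain or loss of reporter mRNA after 24 h exposure is scored relative to DMSO, using fluorescence detection by capillary electrophoresis of RT-PCR products.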

[5] = target: Estrogen receptor (Homo sapiens) (UniProt P03372); assay: ATG_ERa_TRANS: Attagene TRANS-FACTORIAL HepG2 Assay for human Estrogen Receptor alpha (ERa) (AID 2282970); settings: HepG2 Attagene TRANS ERa GAL4 reporter, mRNA
Estrogen receptor (Homo sapiens), sequence (P03372 whole entry, looked up, the tested form may be a part): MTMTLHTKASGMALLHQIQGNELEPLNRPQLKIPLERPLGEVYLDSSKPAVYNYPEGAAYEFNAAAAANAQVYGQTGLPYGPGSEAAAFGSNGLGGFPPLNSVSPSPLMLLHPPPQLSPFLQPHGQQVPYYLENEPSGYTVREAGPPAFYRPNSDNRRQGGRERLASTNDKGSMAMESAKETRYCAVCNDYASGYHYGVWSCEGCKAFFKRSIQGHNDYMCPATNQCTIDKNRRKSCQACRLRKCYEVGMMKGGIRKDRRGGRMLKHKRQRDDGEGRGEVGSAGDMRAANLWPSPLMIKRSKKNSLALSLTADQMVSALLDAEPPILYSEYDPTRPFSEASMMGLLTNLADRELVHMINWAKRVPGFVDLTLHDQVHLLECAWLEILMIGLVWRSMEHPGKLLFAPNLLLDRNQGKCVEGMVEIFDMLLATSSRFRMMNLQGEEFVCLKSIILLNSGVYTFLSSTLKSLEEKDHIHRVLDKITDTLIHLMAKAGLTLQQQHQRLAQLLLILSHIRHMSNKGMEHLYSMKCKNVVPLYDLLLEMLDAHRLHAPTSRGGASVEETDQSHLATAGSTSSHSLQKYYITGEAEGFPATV
How it was run: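 Transactivation via ERa-Gal4 chimera in HepG2; 24 hour incubation; reporter mRNA detected by fluorescence RT-PCR and capillary electrophoresis.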

[6] = target: X-box-binding protein 1 (Homo sapiens) (UniProt P17861); assay: ATG_Xbp1_CIS: Attagene CIS-FACTORIAL HepG2 Assay for human X-box Binding Protein 1 (XBP1) (AID 2282972; active = hit-call score of the fitted dose curve at least 0.9, where 1 is the maximum; inactive = score below 0.9); settings: HepG2 XBP1 cis-element reporter, Attagene multiplex; actives raise or lower the signal
X-box-binding protein 1 (Homo sapiens), sequence (P17861 whole entry, looked up, the tested form may be a part): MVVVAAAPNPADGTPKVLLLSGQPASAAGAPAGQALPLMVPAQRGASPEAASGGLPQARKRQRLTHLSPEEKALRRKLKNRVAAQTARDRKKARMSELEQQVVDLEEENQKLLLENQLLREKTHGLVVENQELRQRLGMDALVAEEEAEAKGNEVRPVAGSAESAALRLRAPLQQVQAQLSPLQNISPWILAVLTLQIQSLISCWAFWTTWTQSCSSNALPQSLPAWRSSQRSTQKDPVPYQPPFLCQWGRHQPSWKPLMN
How it was run: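 Fluorescence-labelled cDNA fragments from reporter transcripts, separated by capillary electrophoresis, give the signal. Source: HepG2 cells transfected with promoter-driven reporter units, harvested 24 h post-dose. DMSO served as reference for bidirectional curve fitting.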

[7] = ATG_M_19_TRANS: Attagene TRANS-FACTORIAL HepG2 Assay for M19 Transcription Factor (Internal Marker) (AID 2282974); settings: HepG2 Attagene TRANS-FACTORIAL M19 internal marker reporter
How it was run: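 Background-control readout: after 24 h chemical exposure of transfected HepG2 carrying GAL4-driven reporter units, RNA was reverse-transcribed, amplified, fluorescently labeled and sized by capillary electrophoresis; gain-of-signal fit against DMSO.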

[8] = target: Bile acid receptor (Homo sapiens) (UniProt Q96RI1); assay: ATG_FXR_TRANS: Attagene TRANS-FACTORIAL HepG2 Assay for Farnesoid X Receptor (FXR) (AID 2282979); settings: HepG2 Attagene TRANS FXR-GAL4 reporter transcription;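 also: hits raise reporter mRNA above DMSO so AC50 marks FXR activation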
Bile acid receptor (Homo sapiens), sequence (Q96RI1 whole entry, looked up, the tested form may be a part): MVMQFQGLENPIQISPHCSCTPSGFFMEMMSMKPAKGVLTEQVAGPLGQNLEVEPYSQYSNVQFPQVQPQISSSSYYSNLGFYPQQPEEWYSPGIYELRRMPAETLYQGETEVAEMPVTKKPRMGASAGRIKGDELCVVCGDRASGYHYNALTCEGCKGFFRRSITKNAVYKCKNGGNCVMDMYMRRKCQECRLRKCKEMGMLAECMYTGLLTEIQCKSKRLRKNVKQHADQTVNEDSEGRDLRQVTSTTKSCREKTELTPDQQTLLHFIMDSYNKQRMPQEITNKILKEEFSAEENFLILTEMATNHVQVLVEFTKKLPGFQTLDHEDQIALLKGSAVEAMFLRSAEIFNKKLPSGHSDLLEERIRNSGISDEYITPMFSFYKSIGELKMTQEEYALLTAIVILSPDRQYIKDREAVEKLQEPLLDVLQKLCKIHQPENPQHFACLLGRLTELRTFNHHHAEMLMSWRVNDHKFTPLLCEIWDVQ
How it was run: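 Chimeric FXR-GAL4 activity in transiently transfected human HepG2 liver cells is scored as induction of reporter mRNA after 24 h of dosing. Detection uses RT-PCR with fluorescent labelling and capillary electrophoresis, with DMSO serving as baseline.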

[9] = target: Hepatocyte nuclear factor 4-alpha (Homo sapiens) (UniProt P41235); assay: ATG_HNF4a_TRANS: Attagene TRANS-FACTORIAL HepG2 Assay for human Hepatocyte Nuclear Factor 4 alpha (HNF4a) (AID 2282982); settings: HepG2 HNF4a transactivation reporter, mRNA readout
Hepatocyte nuclear factor 4-alpha (Homo sapiens), sequence (P41235 whole entry, looked up): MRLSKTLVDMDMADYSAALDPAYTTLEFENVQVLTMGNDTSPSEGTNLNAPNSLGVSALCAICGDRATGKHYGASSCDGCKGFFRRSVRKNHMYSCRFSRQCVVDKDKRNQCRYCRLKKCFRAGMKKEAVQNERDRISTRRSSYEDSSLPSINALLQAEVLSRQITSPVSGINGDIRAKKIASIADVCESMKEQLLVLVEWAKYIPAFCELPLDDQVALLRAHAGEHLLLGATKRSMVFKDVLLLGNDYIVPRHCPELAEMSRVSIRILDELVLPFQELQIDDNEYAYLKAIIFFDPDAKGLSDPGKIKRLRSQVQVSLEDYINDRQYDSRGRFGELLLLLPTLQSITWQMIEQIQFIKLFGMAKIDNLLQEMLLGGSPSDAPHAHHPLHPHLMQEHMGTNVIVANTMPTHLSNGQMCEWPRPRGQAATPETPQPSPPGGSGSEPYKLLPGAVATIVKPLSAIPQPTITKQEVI
How it was run: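 Transfected HepG2 reporter cells are dosed for 24 h; reporter RNA is reverse-transcribed, amplified, fluorescently labelled and HpaI-digested before CE sizing. Positive-direction fit against DMSO.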

[10] = ATG_M_06_TRANS: Attagene TRANS-FACTORIAL HepG2 Assay for M06 Transcription Factor (Internal Marker) (AID 2282983); settings: HepG2 Attagene TRANS M06 internal marker reporter;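 also: reporter transcript level by RT-PCR then capillary electrophoresis fluorescence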
How it was run: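 Measured by capillary electrophoresis of fluorescently labelled RT-PCR products, this endpoint reflects reporter mRNA in HepG2 cells harbouring exogenous NR-GAL4 reporter constructs after 24 h exposure, with DMSO as baseline.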

[11] = ATG_M_32_TRANS: Attagene TRANS-FACTORIAL HepG2 Assay for M32 Transcription Factor (Internal Marker) (AID 2282984); settings: HepG2 Attagene TRANS M32 internal marker reporter;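 also: transcript level of a background control reporter unit measured by RT-PCR and capillary electrophoresis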
How it was run: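 Using transiently transfected HepG2 cells exposed to test chemicals for 24 h, reporter transcripts are converted to labelled cDNA fragments and quantified by capillary electrophoresis. DMSO defines the activity baseline.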

[12] = ATG_GAL4_TRANS: Attagene TRANS-FACTORIAL HepG2 Assay for GAL4 (Internal Marker) (AID 2282976); settings: HepG2 Attagene TRANS GAL4 internal marker reporter
How it was run: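 Fluorescence from capillary electrophoresis of labelled RT-PCR products quantifies reporter mRNA induction after 24 h dosing of HepG2 cells carrying transfected GAL4-UAS reporter transcription units. Vehicle DMSO serves as baseline.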

[13] = target: Oxysterols receptor LXR-alpha (Homo sapiens) (UniProt Q13133); assay: ATG_LXRa_TRANS: Attagene TRANS-FACTORIAL HepG2 Assay for human Liver X Receptor alpha (LXRa) (AID 2282980); settings: HepG2 Attagene TRANS reporter, LXRa transactivation
Oxysterols receptor LXR-alpha (Homo sapiens), sequence (Q13133 whole entry, looked up): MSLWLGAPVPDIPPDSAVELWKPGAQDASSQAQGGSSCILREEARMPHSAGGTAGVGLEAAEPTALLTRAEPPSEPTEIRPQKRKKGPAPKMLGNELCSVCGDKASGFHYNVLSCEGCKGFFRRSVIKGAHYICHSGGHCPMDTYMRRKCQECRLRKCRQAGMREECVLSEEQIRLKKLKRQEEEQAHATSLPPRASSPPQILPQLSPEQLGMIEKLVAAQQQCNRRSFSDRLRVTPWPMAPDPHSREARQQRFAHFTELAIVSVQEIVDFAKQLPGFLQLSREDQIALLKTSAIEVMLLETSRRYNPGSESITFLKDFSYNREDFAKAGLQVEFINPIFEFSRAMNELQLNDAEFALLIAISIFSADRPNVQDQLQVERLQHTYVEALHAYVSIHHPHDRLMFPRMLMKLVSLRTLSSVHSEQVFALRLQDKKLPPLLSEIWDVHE
How it was run: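 Transient HepG2 transfectants, 24 h dosing, RT-PCR/CE mRNA reporter quantitation; gain-of-signal vs DMSO.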

[14] = target: Oxysterols receptor LXR-beta (Homo sapiens) (UniProt P55055); assay: ATG_LXRb_TRANS: Attagene TRANS-FACTORIAL HepG2 Assay for human Liver X Receptor beta (LXRb) (AID 2282981); settings: HepG2 Attagene TRANS GAL4-LXRb reporter, mRNA
Oxysterols receptor LXR-beta (Homo sapiens), sequence (P55055 whole entry, looked up, the tested form may be a part): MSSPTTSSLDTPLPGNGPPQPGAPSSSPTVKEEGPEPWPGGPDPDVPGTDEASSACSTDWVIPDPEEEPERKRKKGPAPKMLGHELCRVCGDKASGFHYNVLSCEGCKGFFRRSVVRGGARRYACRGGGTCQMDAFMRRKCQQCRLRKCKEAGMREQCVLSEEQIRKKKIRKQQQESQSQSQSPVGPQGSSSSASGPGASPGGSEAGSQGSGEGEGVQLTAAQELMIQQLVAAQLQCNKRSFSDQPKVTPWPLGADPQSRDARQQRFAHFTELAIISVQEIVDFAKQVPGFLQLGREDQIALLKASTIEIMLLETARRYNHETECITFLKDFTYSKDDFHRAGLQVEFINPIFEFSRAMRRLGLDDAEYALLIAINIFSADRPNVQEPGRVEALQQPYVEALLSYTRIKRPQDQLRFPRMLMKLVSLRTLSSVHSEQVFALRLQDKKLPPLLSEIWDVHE
How it was run: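 Cells: HepG2, transiently transfected with GAL4-UAS reporter units plus LXRb-Gal4 fusion. Treatment: 24 h. Detection: reporter mRNA by RT-PCR, 6-FAM labelling, HpaI digestion, capillary electrophoresis.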

[15] = target: Nuclear receptor subfamily 4 group A member 2 (Homo sapiens) (UniProt P43354); assay: ATG_NURR1_TRANS: Attagene TRANS-FACTORIAL HepG2 Assay for human Nuclear Receptor Related Protein 1 (NURR1) (AID 2282985); settings: HepG2 Attagene TRANS reporter, mRNA readout
Nuclear receptor subfamily 4 group A member 2 (Homo sapiens), sequence (P43354 whole entry, looked up): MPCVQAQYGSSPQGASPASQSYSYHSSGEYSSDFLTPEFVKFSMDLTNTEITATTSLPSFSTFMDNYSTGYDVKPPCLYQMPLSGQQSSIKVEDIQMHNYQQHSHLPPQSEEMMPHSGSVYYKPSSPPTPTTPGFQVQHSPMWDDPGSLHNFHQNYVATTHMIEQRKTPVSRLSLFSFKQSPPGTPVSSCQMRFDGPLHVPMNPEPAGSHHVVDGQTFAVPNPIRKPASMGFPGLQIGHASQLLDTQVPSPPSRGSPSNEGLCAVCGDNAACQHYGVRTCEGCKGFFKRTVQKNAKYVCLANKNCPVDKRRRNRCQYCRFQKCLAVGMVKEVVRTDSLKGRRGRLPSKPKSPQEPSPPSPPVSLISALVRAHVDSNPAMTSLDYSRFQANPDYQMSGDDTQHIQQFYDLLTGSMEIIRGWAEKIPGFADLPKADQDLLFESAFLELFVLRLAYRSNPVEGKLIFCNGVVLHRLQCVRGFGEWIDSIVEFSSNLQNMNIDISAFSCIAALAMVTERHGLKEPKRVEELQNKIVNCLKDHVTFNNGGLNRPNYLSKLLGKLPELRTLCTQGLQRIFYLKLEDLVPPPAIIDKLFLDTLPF
How it was run: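 Cells: HepG2, transiently transfected. Exposure: 24 h. Detection: fluorescence of labelled RT-PCR products separated by capillary electrophoresis; upward fit versus DMSO.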

[16] = target: Transcriptional activator Myb (Homo sapiens) (UniProt P10242); assay: ATG_Myb_CIS: Attagene CIS-FACTORIAL HepG2 Assay for human Myeloblastosis (Myb) Proto-Oncogene Transcription Factor (AID 2282986; active = hit-call score of the fitted dose curve at least 0.9, where 1 is the maximum; inactive = score below 0.9); settings: HepG2 Attagene CIS-FACTORIAL Myb reporter transcription; actives raise or lower the signal
Transcriptional activator Myb (Homo sapiens), sequence (P10242 whole entry, looked up): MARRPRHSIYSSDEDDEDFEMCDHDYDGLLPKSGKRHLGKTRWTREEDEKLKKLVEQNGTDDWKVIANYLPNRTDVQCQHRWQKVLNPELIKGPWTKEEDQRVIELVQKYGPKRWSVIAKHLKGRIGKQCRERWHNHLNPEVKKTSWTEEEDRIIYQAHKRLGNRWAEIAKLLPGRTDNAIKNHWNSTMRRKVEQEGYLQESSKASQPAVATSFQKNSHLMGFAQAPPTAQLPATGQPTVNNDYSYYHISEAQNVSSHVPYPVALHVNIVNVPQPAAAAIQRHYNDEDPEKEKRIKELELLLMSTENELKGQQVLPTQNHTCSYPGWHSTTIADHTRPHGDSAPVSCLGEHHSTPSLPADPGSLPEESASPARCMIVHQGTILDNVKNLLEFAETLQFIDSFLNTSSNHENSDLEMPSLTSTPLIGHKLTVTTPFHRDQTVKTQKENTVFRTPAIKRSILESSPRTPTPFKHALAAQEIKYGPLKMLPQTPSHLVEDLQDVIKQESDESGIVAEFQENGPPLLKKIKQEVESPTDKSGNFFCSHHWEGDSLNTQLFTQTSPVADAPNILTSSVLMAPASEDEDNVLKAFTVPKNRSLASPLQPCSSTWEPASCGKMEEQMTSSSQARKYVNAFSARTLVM
How it was run: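 Reporter mRNA is quantified by RT-PCR and capillary electrophoresis 24 h after dosing HepG2 cells transfected with cis-regulated reporter units, which track endogenous transcription factor activity. Gain and loss of signal are fitted versus DMSO baseline.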

[17] = target: Glucocorticoid receptor (Homo sapiens) (UniProt P04150); assay: ATG_GR_TRANS: Attagene TRANS-FACTORIAL HepG2 Assay for human Glucocorticoid Receptor (GR) (AID 2282978); settings: HepG2 Attagene TRANS GR reporter, mRNA transcription;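 also: activators score as hits since higher reporter transcript over DMSO is fitted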
Glucocorticoid receptor (Homo sapiens), sequence (P04150 whole entry, looked up, the tested form may be a part): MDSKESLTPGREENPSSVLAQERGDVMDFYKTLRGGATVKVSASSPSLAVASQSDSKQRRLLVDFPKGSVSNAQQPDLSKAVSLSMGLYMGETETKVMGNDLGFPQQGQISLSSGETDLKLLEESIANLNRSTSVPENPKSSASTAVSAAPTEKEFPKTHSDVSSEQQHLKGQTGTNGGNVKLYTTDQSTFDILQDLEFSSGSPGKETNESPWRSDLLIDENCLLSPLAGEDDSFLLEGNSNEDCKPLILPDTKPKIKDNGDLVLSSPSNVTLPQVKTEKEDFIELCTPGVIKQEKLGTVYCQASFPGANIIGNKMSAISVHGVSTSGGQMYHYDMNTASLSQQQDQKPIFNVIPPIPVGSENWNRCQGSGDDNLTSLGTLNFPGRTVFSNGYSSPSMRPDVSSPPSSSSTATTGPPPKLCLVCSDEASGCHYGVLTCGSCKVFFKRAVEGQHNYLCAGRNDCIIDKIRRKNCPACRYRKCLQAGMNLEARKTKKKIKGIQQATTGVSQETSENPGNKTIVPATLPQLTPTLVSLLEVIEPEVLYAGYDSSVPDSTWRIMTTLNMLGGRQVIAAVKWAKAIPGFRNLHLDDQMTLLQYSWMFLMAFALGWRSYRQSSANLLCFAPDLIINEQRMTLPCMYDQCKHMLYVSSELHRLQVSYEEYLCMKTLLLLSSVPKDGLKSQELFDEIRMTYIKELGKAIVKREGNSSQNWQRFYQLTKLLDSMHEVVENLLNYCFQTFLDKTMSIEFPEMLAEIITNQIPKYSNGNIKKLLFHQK
How it was run: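 Readout is reporter transcript from a chimeric GR-Gal4 acting on GAL4-UAS in transfected human HepG2 liver cells after 24 h exposure, quantified by RT-PCR and capillary electrophoresis. Activation fitted upward against DMSO.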

Measured: AC50

CCCCC/C=C\C/C=C\CCCCCCCC(=O)O
active: [2] 100 µM | [6] 147 µM
inactive: [1] | [3] | [4] | [5] | [7] | [8] | [9] | [10] | [11]

Cc1cc(C)n(CO)n1
inactive: [1] | [2] | [3] | [4] | [5] | [6] | [12] | [8] | [13] | [14] | [10] | [11]

Nc1ccc(Cl)c(N)c1
inactive: [1] | [2] | [3] | [4] | [5] | [7] | [12] | [13] | [10] | [11] | [15] | [16]

C=CC(=O)OCCCCCCCC(C)C
active: [3] 55 µM
inactive: [1] | [2] | [4] | [5] | [6] | [12] | [8] | [13] | [14] | [10] | [16]

[Cl][Eu]([Cl])[Cl]
inactive: [1] | [2] | [3] | [4] | [6] | [17] | [8] | [10] | [16]
active: [5] 36.6 µM

C=CC(C)(CCC=C(C)C)OC(=O)C=Cc1ccccc1 (stereo not drawn)
inactive: [1] | [2] | [3] | [4] | [6] | [8] | [14] | [10] | [16]
active: [5] 7.3 µM

CCC1COC(=O)O1 (stereo not drawn)
inactive: [1] | [2] | [3] | [4] | [5] | [6] | [17] | [8] | [13] | [14] | [10] | [11] | [16]

CCCCCCCCCCCC(=O)N(C)CC(=O)O
inactive: [1] | [2] | [3] | [4] | [5] | [6] | [12] | [17] | [10] | [11] | [16]

O=C(O)/C=C/c1ccccc1
inactive: [1] | [2] | [3] | [4] | [6] | [12] | [10] | [11] | [16]
active: [5] 61.7 µM

CCCCc1ccc(Cl)cc1
inactive: [1] | [2] | [3] | [4] | [5] | [6] | [12] | [8] | [10] | [11] | [15] | [16]
